Among the data in PubChem BioAssay AID651636 (Sanford-Burnham Center for Chemical Genomics, 2012) are inhibition values, retold here.

Structures are written as SMILES. The whole screen tested about 360,000 compounds, of which about 3,000 (0.83%) were called active. Only a selection was taken, and actives are over-represented in it overall. A number with no mark means an inactive call. Rule as the data show it: active = inhibition above about 38%; inactive = the rest.

The target of this test is G-protein coupled receptor 183 (Homo sapiens) (UniProt P32249). The experiment in a line: EBI2 receptor antagonists, beta-arrestin recruitment, primary screen, cell-based, luminescence, 7a,25-OHC stimulation, uHTS (AID 651636).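 Also: enzyme fragment complementation signal reports receptor beta-arrestin coupling in cells; 0% = agonist plus DMSO wells and 100% = wells without agonist.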 The following applies: 7a,25-OHC stimulated, at 5 µM, active compounds read high. Background: Activated receptors often draw arrestin, which recruitment assays turn into a signal.
G-protein coupled receptor 183 (Homo sapiens), sequence (P32249 whole entry, looked up, the tested form may be a part): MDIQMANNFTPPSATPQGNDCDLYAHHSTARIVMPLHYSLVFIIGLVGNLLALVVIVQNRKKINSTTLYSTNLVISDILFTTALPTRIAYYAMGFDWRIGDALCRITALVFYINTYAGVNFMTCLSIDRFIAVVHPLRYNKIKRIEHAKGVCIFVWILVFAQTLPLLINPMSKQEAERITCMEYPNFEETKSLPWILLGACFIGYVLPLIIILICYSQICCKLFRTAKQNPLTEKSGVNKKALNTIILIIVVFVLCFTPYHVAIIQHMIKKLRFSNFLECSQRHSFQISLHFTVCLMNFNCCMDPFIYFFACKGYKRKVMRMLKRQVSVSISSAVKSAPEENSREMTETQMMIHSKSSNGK
The inhibition is the relative decrease from the control value, in per cent. Turning to `CCOC(=O)C1CCN(C(=O)Nc2ccc(C)c(Cl)c2)CC1`, the inhibition was 8.32%.
As for `COC(=O)C[C@@H]1C=C[C@@H](NC(=O)c2ccc3c(c2)OCO3)[C@@H](CO)O1`, the inhibition was 0.556%.
`COCCNC(=S)c1ccc(OC)cc1`: the inhibition is -12.7%.
Take `CCOC(=O)N1CCN(C(=O)COc2ccc(Cl)cc2C)CC1`: the inhibition was 63.5% (active).
In the case of `O=C(NNC(=O)c1cnccc1C(F)(F)F)c1ccc(Cl)cc1`, the inhibition is -6.52%.
The figure for `COc1cccc(-c2ccc(SCC(=O)N3CCN(c4ccccc4)CC3)nn2)c1` is 11.8%.
With `CCCCC(=O)N(C)c1c(CC)nc2c(OCc3ccc(S(C)(=O)=O)cc3)cccn12`, the inhibition is -7.39%.
The figure for `CC(Sc1ccccc1F)C(=O)Nc1cccc(S(=O)(=O)N2CCOCC2)c1` (stereo not drawn) is 7.64%; for `COC(=O)c1ccc(NC(=O)CSc2nnc(Cc3cccn3C)n2-c2ccc(F)cc2)cc1` it is -2.09%; for `O=C(/C=C/c1ccccc1[N+](=O)[O-])OCC(=O)N1CCCC1` it is -0.221%.
For the compound `COc1ccc2c(c1)c1nc3n(c(=O)c1n2CC(=O)Nc1ccccc1)CCS3`, the inhibition is 8.84%.
For the compound `CC(=O)NC(Cc1ccccc1)C(=O)NC1CCN(c2ncccc2[N+](=O)[O-])CC1` (stereo not drawn), the inhibition was 5.83%.
As for `CC1CCc2sc3nc(N4CCN(CCO)CC4)n4ncnc4c3c2C1` (stereo not drawn), the inhibition was 61.6% (active).
The figure for `CC(NC(=O)C1CCCN(S(=O)(=O)c2ccc(-n3cnnn3)cc2)C1)c1ccc(F)cc1` (stereo not drawn) is -4.68%; for `Cc1ccc(-c2nn(-c3ccccc3)cc2C(=O)Nc2cccc(S(=O)(=O)N3CCOCC3)c2)cc1` it is 27.6%.
Consider `O=C(NCc1ccc(Cl)cc1)C1CCN(S(=O)(=O)c2cccs2)CC1`, for which the inhibition was 53% (active).
As for `CCCC(C(=O)N1CCOCC1)N1C(=O)C2C3C=CC(C3)C2C1=O` (stereo not drawn), the inhibition is -18.5%.
As for `c1ccc(CCn2nnnc2CN2CCN(C3CCCC3)CC2)cc1`, the inhibition is -2.13%.
Consider `COC(=O)CNC(=O)C(CCSC)NC(C)=O` (stereo not drawn), for which the inhibition is 5.29%.
Regarding `C/C(Cl)=C\Cn1c(Nc2cccc(C)c2)nc2c1c(=O)n(C)c(=O)n2C`, the inhibition is 22.8%.
The figure for `CCCCC(=O)N(C)c1c(CC)nc2c(OCc3ccc(Cl)cc3Cl)cccn12` is 42.4% (active).
As to `O=C1/C(=C\c2ccc(O)cc2)CCC1CNc1ccc(Cl)cc1` (stereo not drawn), the inhibition was 20.4%.
The figure for `CCOc1ccc(CN(Cc2ccco2)S(=O)(=O)c2ccc(-n3cnnn3)c(OC)c2)cc1` is 50.9% (active); for `CC(=O)c1ccc(OCC(=O)N(C)C2CCS(=O)(=O)C2)cc1` (stereo not drawn) it is -3.69%.
For the compound `CCOC(=O)C1(O)CC(C)=NN1C(=O)c1cccc(Br)c1` (stereo not drawn), the inhibition was -21.3%.
The figure for `Cn1c(SCC(=O)OC2CCCCC2)nnc1-c1ccc(S(=O)(=O)N2CCCC2)cc1` is 0.352%.
As for `CC(OC(=O)c1ccc(-n2cnnn2)cc1)C(=O)NCc1ccccc1` (stereo not drawn), the inhibition was -7.1%.
As to `CC1(C)NC(=O)N(CC(=O)Nc2ccc(-c3ccccc3)cc2)C1=O`, the inhibition is -7.07%.
Take `Cc1c(C(=O)N2CCN(c3ccc(F)cc3)CC2)oc2c1C(=O)CCC2`: the inhibition was -8.48%.
Regarding `NC(=O)C1(N2CCCCC2)CCN(C(=O)c2ccc(C#Cc3ccccc3)o2)CC1`, the inhibition was -2.84%.
Turning to `O=C(Nc1ncc2c(n1)-c1ccccc1OC2)c1ccc(Cl)cc1`, the inhibition is 9.5%.
Consider `COc1ccc(S(=O)(=O)NCC(=O)NCc2cc(=O)n(C)c(=O)n2C)cc1F`, for which the inhibition is 2.08%.
Regarding `COc1ccc(OCC(=O)N2CCN(C(=O)c3cccs3)CC2)cc1`, the inhibition is 49.9% (active).
With `Cc1coc2c(O)cc3c(c12)OC1(N2CCCCC2)C(=O)NCCCC31` (stereo not drawn), the inhibition is 9.31%.
Take `COc1cccc(NC(=O)Cn2cnc3sc(C)c(S(=O)(=O)N4CCN(C)CC4)c3c2=O)c1`: the inhibition was -9.02%.
As for `COc1cccc(C2=CC(=O)C[C@H](c3ccc(OC)c(OC)c3)C2)c1`, the inhibition is 10.2%.
As for `O=C(COc1ccc2ccccc2c1)N1CCN(C(=O)c2cccs2)CC1`, the inhibition is 79.7% (active).
As to `Cc1cccc(NC(=O)CN2CCN(CC(=O)NCC3(N4CCCCC4)CCCCC3)CC2)c1C`, the inhibition is -3.14%.
As for `COc1ccc(N(C(=O)c2snc(C(N)=O)c2N)C(C(=O)NC2CCCC2)c2ccc(C)o2)c(OC)c1` (stereo not drawn), the inhibition was 34.7%.
For `CC(C)Cn1c(N2CCN(C(=O)/C=C/c3ccccc3)CC2)nc2ccccc21`, the inhibition was 59.1% (active).
For the compound `CCCNC(=O)C1(C)CCN(C(=O)c2ccc(F)cc2Cl)C1` (stereo not drawn), the inhibition was -4.71%.
In the case of `Cc1ccc(-n2ncc3c(=O)n(-c4ccc(C)c(C)c4)c(-c4ccco4)nc32)cc1`, the inhibition was 51.2% (active).
The figure for `Cc1cccc(OCCC(=O)OCc2csc(CC(=O)Nc3ccccc3C)n2)c1` is -1.51%; for `Cc1c(Br)ccc(NC(=O)COc2ccccc2C(N)=O)c1C` it is -2.44%; for `COc1ccc(S(=O)(=O)N2CCOCC2)cc1C(=O)NC1CCCCC1` it is 3.75%.
The figure for `c1ccc(CN2CCC(N=C3NN=C(c4ccc5c(c4)OCCO5)CS3)CC2)cc1` is 6.66%; for `COc1cccc(NC(=O)Cn2c3ccc(F)cc3c3nc4n(c(=O)c32)CCS4)c1` it is 80.8% (active).
Turning to `CC1(C(=O)NCc2ccccc2)CSCC(=O)N1CCCn1ccnc1` (stereo not drawn), the inhibition was 4.35%.
The figure for `COc1ccc(NC2CC(=O)N(C)C2=O)cc1` (stereo not drawn) is -2.09%.
Regarding `O=c1[nH]c(CN2CCN(S(=O)(=O)c3ccc4c(c3)OCCO4)CC2)nc2sc3c(c12)CCCC3`, the inhibition is 38.3% (active).
As for `O=C(NNC(=O)c1ccc2ccccc2c1)c1ccc(Cl)cc1`, the inhibition was 60.9% (active).
As for `COc1ccccc1-c1cc2nc(NCc3cccc(Cl)c3)ccn2n1`, the inhibition was 4.55%.
Turning to `O=C(c1ccc(OC2CCN(C(=O)c3cccnc3)CC2)cc1)N1CCCCCC1`, the inhibition was -4.37%.
For `Cc1c(NC(=O)CN2C(=O)C(=O)N(Cc3ccccc3)C2=O)c(=O)n(-c2ccccc2)n1C`, the inhibition was 0.531%.
Take `COc1cccc(NC(=O)Cn2c3ccccc3c3nc4n(c(=O)c32)CCS4)c1`: the inhibition is 62% (active).
The figure for `O=C(COc1ccc(Cl)cc1)NCCSc1ccccc1` is 26.9%; for `O=C(O)C1CC=CCC1C(=O)NCCc1ccccc1` (stereo not drawn) it is -5.64%; for `CN1CCN(c2cc(=O)n(-c3ccc(Cl)cc3)c(=O)[nH]2)CC1` it is -7.79%.
